Bioassay records: PubChem BioAssay, several laboratories
HSF-1 act – HSF-1 activators, primary screen, NIH3T3-HGL cells, MG132 stress, luminescence, single point; activation, % at 9 µM; hit rate 1.7% among 300,000; NIH3T3-HGL HSF-1 luciferase reporter, 8 h; 100% = twice DMSO control signal;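 active = mean replicate activation of at least 50% with a set share of replicates each reaching 50%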;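 also: 0% = median of the neutral control wells and 100% = twice that signal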
HSP90 refold inh – HSP90 inhibitors, primary screen, cell lysate, luminescence; Rabbit reticulocyte lysate, luciferase refolding luminescence, 3 h; inhibition, % at 5.6 µM; hit rate 0.91% among 290,000; AID 1789, 2009;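 active = inhibition above the screen-wide mean plus 3 SD, computed separately per campaign, cut at about 16% in these data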;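 also: 0% = DMSO wells and 100% = 60 µM geldanamycin wells; inhibitors lower the luminescence because luciferase stays unfolded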
HIF act – HIF pathway transcriptional activators, primary screen, cell-based, U2OS HRE-luciferase, luminescence. U2OS HRE-luciferase reporter; normalized: DMSO 0%, desferrioxamine 100%. hit rate 0.32% among 300,000. activation, % at 7.5 µM (by protocol). AID 1910, 2009;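 active = mean activation of at least 10% of the iron chelator positive control signal, with at least half of replicates also reaching 10%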
HSF1 inh – HSF1 inhibitors in luciferase reporter cells, primary screen, cell-based, NIH3T3, luminescence. NIH3T3-HGL HSE-luciferase, MG132-induced, luminescence 8 h; active compounds read low. activity change, negative = inhibition, % at 7.5 µM (by protocol). hit rate 0.77% among 300,000;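 active = more than half of replicate wells show activity change below -50%, luminescence cut by over half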;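 also: luciferase reports HSF-1 transcriptional activity via heat shock element; 0% = median of DMSO wells and -100% = zero luminescence signal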
ARNT TACC3 PPI – disruptors of ARNT/TACC3 protein interaction, primary screen, biochemical, AlphaScreen, single concentration; Transforming acidic coiled-coil-containing protein 3 (Homo sapiens), Q9Y6A5; AlphaScreen His-ARNT PAS-B/GST-TACC3 binding, luminescence; TACC3 fragment carries E629A point mutation; inhibition, % at 9.99 µM; hit rate 0.66% among 390,000;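 active = mean inhibition of replicates at least 50% and at least half of replicates each reaching 50%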;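 also: 0% = complete ARNT plus TACC3 wells and 100% = ARNT alone without TACC3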
Numbers without * were called inactive; ? = inconclusive; . = not tested or not shown. Sampled rows, rich in hits. Any-hit rate of the full collection: about 3.1%.

SMILES | HSF-1 act | HSP90 refold inh | HIF act | HSF1 inh | ARNT TACC3 PPI
CCOc1c(C)cc(S(=O)(=O)NCc2cccnc2)c(C)c1C | -66 | -6 | -15 | -56* | 3
COc1ccc(-c2cn3cc(C)ccc3n2)cc1OC | 96* | 11 | 1 | 71 | 4
CNC[C@@H]1Oc2ccc(NS(=O)(=O)c3cccs3)cc2C(=O)N([C@H](C)CO)C[C@@H]1C | . | . | . | . | 1
Cc1noc(C)c1CSCC(=O)N1CCN(c2ccc(F)cc2)CC1 | 10 | 2 | -1 | 12 | -1
CCCCCC(=O)NNC(=S)NC(=O)c1ccccc1[N+](=O)[O-] | 5 | -2 | 0 | -5 | 6
COc1ccc(CN(C)C[C@@H]2Oc3c(NS(=O)(=O)c4ccc(C)cc4)cccc3C(=O)N([C@@H](C)CO)C[C@@H]2C)cc1 | . | . | . | . | 8
CC(=O)NC(c1cccs1)c1cc(F)c2cccnc2c1O (stereo not given) | . | . | . | . | 56*
C/C(=N\N(C)C)C1=C(O)c2ccccc2C1=O | 2 | -4 | 1 | 1 | -4
COCCn1c(SCC(=O)NC2CCCCC2)nc2c(c1=O)SCC2 | 58* | 4 | 0 | 23 | 2
CCCc1cc(=O)n2[nH]c(-c3ccc(Cl)cc3)cc2n1 | 64* | -2 | 2 | 20 | -10
C[C@@H]1CN([C@@H](C)CO)C(=O)c2cc(NS(=O)(=O)c3cn(C)cn3)ccc2O[C@@H](C)CCCCO[C@@H]1CN(C)Cc1ccc(C(F)(F)F)cc1 | . | . | . | . | 3
COc1cc(/C=N/Nc2ccc(C(F)(F)F)cn2)ccc1O | 34 | -4 | 3 | 17 | 4
COc1cccc(NC(=O)c2ccc3c(c2)N(C)CCS3)c1 | 92* | -1 | 3 | 63 | -2
O=C(NC(=S)NNC(=O)c1ccccc1O)c1cccnc1 | -7 | 0 | -1 | 5 | 67*
O=[N+]([O-])c1cccc(-c2noc(-c3cccs3)n2)c1 | 57* | -6 | 4 | 43 | -8
CN(C)CCCNC(=O)C[C@@H]1C=C[C@@H](NS(=O)(=O)c2ccc(F)cc2)[C@H](CO)O1 | . | . | . | . | -6
Cc1cccc(N2CCN(C(=O)CSCc3c(C)noc3C)CC2)c1C | 54* | 0 | 0 | 9 | 4
CCCCNC(=O)c1ccc2nc(-c3ccco3)c(-c3ccco3)nc2c1 | 3 | -4 | 0 | -9 | 17
c1ccc(-n2cc(CN3CCC(N4CCOCC4)CC3)c(-c3ccc4c(c3)OCO4)n2)cc1 | -3 | -4 | 0 | -4 | 18
COc1ccc(NC(=O)CCc2nnc3ccc(NCc4ccc5c(c4)OCO5)nn23)cc1 | 66* | 5 | 0 | 23 | -7
Nn1cnnc1N/N=C/c1ccccc1C(F)(F)F | ? | 4 | 0 | 29 | -1
CC(Sc1nc(-c2ccccc2)cc(C(F)(F)F)n1)C(=O)Nc1sc2c(c1C#N)CCC2 (stereo not given) | 57* | -1 | -1 | 17 | 5
COc1ccc(-c2nc(C#N)c(NCCc3ccccc3)o2)cc1OC | 80* | 0 | 3 | 51 | 1
O=C(C[C@@H]1CC[C@@H]2[C@H](COC[C@H](O)CN2C(=O)c2ccc(F)cc2)O1)Nc1ccc(-c2ccccc2)cc1 | . | . | . | . | 0
C[C@@H]1CCCCO[C@H](CN(C)Cc2ccccc2)[C@@H](C)CN([C@@H](C)CO)C(=O)c2cc(NC(=O)c3ccncc3)ccc2O1 | . | . | . | . | 6
SMILES | HSF-1 act | HSP90 refold inh | HIF act | HSF1 inh | ARNT TACC3 PPI
COc1cccc(N2CCN(S(=O)(=O)c3cc4c(cc3C)N(C)CCO4)CC2)c1 | 55* | 2 | 0 | 34 | 5
C[C@@H]1CN([C@@H](C)CO)C(=O)c2cccc(NC(=O)c3cnccn3)c2O[C@@H]1CN(C)S(=O)(=O)c1cn(C)cn1 | . | . | . | . | -3
CN(C)C(=O)CSc1n[nH]c(=O)[nH]c1=O | -92 | 6 | 0 | -89* | -11
CN1c2ccc(-c3ccccc3)cc2[C@@H]2[C@@H](CCN2C(=O)Cc2cccnc2)[C@@H]1CO | . | . | . | . | 4
O=C(c1ccc2c(c1)N(Cc1ccccc1)CCS2)N1CCOCC1 | 5 | 1 | 0 | 2 | -1
O=C(Nc1cccc(-c2ccc(F)cc2)c1)C1CCCN(C(=O)c2cscn2)C1 (stereo not given) | -77 | -3 | 1 | -71* | 1
Cc1nc2ccccc2c(N)c1C(=O)/C=C/c1ccccc1 | 64* | 16 | 0 | 42 | -21
C[C@H]1CN([C@@H](C)CO)C(=O)c2cccc(NC(=O)Nc3ccc(F)cc3)c2O[C@H]1CN(C)C(=O)Nc1ccc(C(F)(F)F)cc1 | . | . | . | . | -27
